PLK1 PBD inh – PLK1 (human) polo-box domain binding inhibition; P53350; Plk1 PBD binding of FITC phosphopeptide, fluorescence polarization; Potency, µM, for inactives: max response, negative = inhibition, hits mostly inhibitors; 360,000 tested, 2.8% active; AID 720504; note: series mostly up to about 57 µM; nearly all actives have a fitted effect of over 65% in size
VDR inh – inhibitors of human vitamin D receptor. 400,000 tested, 0.93% active. VDR-SRC2-3 peptide fluorescence polarization, 2 h. Potency, µM, for the others: max response, negative = inhibition, actives largely listed as inhibitors. AID 504847. P11473
Target sequence (P11473 whole entry, looked up): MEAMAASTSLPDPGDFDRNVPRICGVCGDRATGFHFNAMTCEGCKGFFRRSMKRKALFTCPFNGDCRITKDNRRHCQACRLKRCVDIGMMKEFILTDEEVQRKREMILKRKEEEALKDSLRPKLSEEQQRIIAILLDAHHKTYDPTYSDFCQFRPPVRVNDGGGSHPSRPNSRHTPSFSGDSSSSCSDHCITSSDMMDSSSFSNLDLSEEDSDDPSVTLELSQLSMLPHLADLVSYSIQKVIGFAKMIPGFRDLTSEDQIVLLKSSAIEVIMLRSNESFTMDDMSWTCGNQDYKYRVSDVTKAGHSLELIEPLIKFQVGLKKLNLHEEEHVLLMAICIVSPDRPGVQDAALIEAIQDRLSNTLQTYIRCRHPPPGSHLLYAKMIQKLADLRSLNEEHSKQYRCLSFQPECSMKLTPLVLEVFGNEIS
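The screen uses fluorescence polarization to detect compounds that interfere with recruitment of the SRC2-3 coactivator peptide to VDR; plates are read after 2 h at room temperature.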
TDP1 cell noCPT – qHTS for Inhibitors of human tyrosyl-DNA phosphodiesterase 1 (TDP1): qHTS in cells in absence of CPT; DT40 Tdp1-/- hTDP1 cells, no CPT, ATP luminescence, 48 h; Potency, µM (series often up to 46.2 µM), without a hit: at the top dose activity change, negative = growth inhibition, most hits filed as inhibitors; 420,000 tested, 15% active; note: nearly all actives have a fitted effect of over 55% in size
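Seeded 400 DT40-hTDP1 cells/well (vehicle DMSO, no 20 nM CPT); pinned compounds; ≥48 hr at 37 °C; CellTiter-Glo luminescence as viability measure.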
KAT2A inh – inhibitors of human GCN5L2 histone acetyltransferase; GCN5L2 HAT assay, ThioGlo1 CoA-SH fluorescence; Q92830; 390,000 tested, 0.21% active; Potency, µM (top dose mostly 58.9 µM), inactives show at the top dose activity change, negative = inhibition, most hits filed as inhibitors
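GCN5L2 (20nM final) in 50mM HEPES, 0.1mM EDTA pH 7.5, 0.01% Tween-20 was preincubated 15 min at room temperature with compound, then given ThioGlo1 (50uM), H3(1-25) peptide (75uM) and acetyl-CoA (70uM); CoA-thiol fluorescence (Ex340/Em540) was read at 0 and 20 min.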
TDP1 cell CPT – DT40-hTDP1 cell growth loss with CPT. AID 686979. chicken DT40 Tdp1-/-;hTDP1 cells + 20 nM CPT, ATP luminescence, 48 h. 420,000 tested, 12% active. Potency, µM (series often up to 46.2 µM), for the others: at the top dose activity change, negative = growth inhibition, most hits filed as inhibitors; note: nearly all actives have a fitted effect of over 55% in size
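Cell growth measured by CellTiter-Glo luminescence after a minimum 48 h, 37 C compound exposure with 20 nM CPT in Tdp1-knockout DT40 cells stably expressing hTDP1, seeded 400/well; qHTS titration format.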
TDP1 block – blocks human tyrosyl-DNA phosphodiesterase 1; Q9NUW8; Potency, µM (doses to about 130 µM), inactives show at the highest dose activity change, negative = inhibition, most hits filed as inhibitors; AID 485290; recombinant TDP1, AlphaScreen DNA substrate cleavage; 350,000 tested, 0.28% active; note: nearly all actives have a fitted effect of over 40% in size
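Signal: AlphaScreen proximity between streptavidin donor and anti-FITC acceptor beads on intact substrate. Reaction: Tdp1 1 nM, substrate 15 nM final, 5 min RT after 15 min compound preincubation.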
The depositor's hits bear a star; ? = inconclusive; . = no result shown; + = active, no number; [ ] = remark or other dose. This is a sample that favours compounds with a hit; in the whole collection about 18% have one here. Calls come from the whole dose curve; as a rule, active = well fitted curve in the direction sought with a large enough effect; inconclusive = small, poorly fitted or top-dose-only effect, or another doubt; inactive = no such curve, though single readings can be large; an effect the other way counts as inactive or inconclusive. % is set by controls: 0 for no effect and ±100 for the full control effect; potency is the fitted concentration of half-maximal effect.

SMILES	PLK1 PBD inh	VDR inh	TDP1 cell noCPT	KAT2A inh	TDP1 cell CPT	TDP1 block
CCOC(=O)CNc1oc(-c2ccccc2)nc1-c1ccccc1	.	?	.	.	.	8%
COc1cc2oc(=O)cc(CN3CCN(C(C)=O)CC3)c2cc1Cl	-14%	.	-3%	.	-21%	.
COC(=O)[C@@]12CCCCN1[C@H](c1ccc(-c3ccc(OC)cc3)c(OC)c1)[C@@H]1C(=O)N(C)C(=O)[C@@H]12	-6%	-5%	?	-15%	21µM*	1%
CCOc1ccc(CN2C(=O)c3ccccc3Sc3ccc(C(=O)NCCc4ccccc4)cc32)cc1	.	-3%	?	0%	-28%	0%
COc1cc(OC)c(NC(=O)Cn2c(=O)nc(-c3ccccc3)c3ccccc32)cc1Cl	.	-5%	13%	1%	-6%	-6%
O=C1N(CCCl)c2ccc(Br)cc2C12OCCO2	-20%	?	-18%	-21%	-7%	.
CC1(C)S[C@@H]2[C@H](NC(=O)[C@H](N)c3ccccc3)C(=O)N2[C@H]1C(=O)OC1OC(=O)c2ccccc21 (some centres not stated)	-15%	-30%	8.2µM*	0%	12µM*	.
COc1cccc(C=NNC(=O)CCCC(=O)NN=Cc2cccc(OC)c2)c1	3%	-13%	-27%	.	7%	.
Cc1onc(-c2ccccc2Cl)c1NC(=O)NCc1cccs1	2%	2%	-13%	-1%	13%	0%
S=C(NCCc1ccccc1)N/N=C/C1CCCCC1	.	.	.	-4%	.	4%
O=C(Nc1ccccc1F)C1CCCN1S(=O)(=O)c1ccc(Cl)cc1 (configuration not stated)	-12%	7%	-10%	-1%	-21%	-3%
c1csc(CNc2ncnc3sccc23)c1	0%	14%	5.2µM*	.	5.2µM*	.
CSc1ncc(C(=O)NCc2ccc(F)cc2)c(-c2ccccc2)n1	.	8%	+	-11%	-13%	2%
FC(F)(F)c1nc2ccccc2n2c(-c3ccc(Cl)cc3)nnc12	-3%	11%	12µM*	-21%	7.3µM*	5%
CCCCn1cc(S(=O)(=O)c2ccc(C)c(C)c2)c(=O)c2cc(F)c(N(CC)CC)cc21	.	-3%	8.2µM*	-5%	7.3µM*	-1%
O=c1[nH]cnc2c1ncn2C1OC(CO)CC1F (configuration not stated)	-6%	.	1.8µM*	.	0.46µM*	.
CN1C(C(=O)Nc2ccc(F)cc2F)=CC(c2ccc3c(c2)OCO3)=NS1(=O)=O	.	11%	?	0%	?	0%
O=C(O)CCCN1C(=O)/C(=C/C=C/c2ccco2)SC1=S	?	0%	?	?	-22%	4%
CCn1c(-c2ccccc2F)nc2cc(C(=O)NCC3CCOCC3)cc(NC(C)=O)c21	.	.	-21%	.	23%[9.04 µM]	.
CCOc1ccc(-c2cccc(NC(=O)c3ccco3)c2)nn1	-6%	3%	21µM*	-3%	?	1%
OCCCCNCc1ccc(OCc2ccc(Cl)cc2Cl)cc1	2%	17%	23µM*	-1%	21µM*	11%
Cc1nn(-c2ccccc2)c(=O)c2ccccc12	-1%	-3%	-1%	0%	-5%	-3%
COc1ccc(/C=N/NC(=O)c2ccc3nc[nH]c3c2)cc1OC	-7%	0%	5%	-4%	6%	?
CCOC(=O)c1cccc(NC(=O)CCC(=O)N2CC(C)Oc3ccc(C)cc32)c1 (configuration not stated)	.	6%	?	-5%	23µM*	9%

From PubChem BioAssay
